Test results from PubChem BioAssay AID1159580 (chemical genetic matrix, 2015).
The campaign covered roughly 5,500 compounds. About 2,000 (36%) were called active. Roughly 18% stayed inconclusive and do not appear here. No stated cut-off is given here; in the data, active means normalized growth mostly below about 0.91 (no sharp cut-off); inconclusive means no clear call, values can overlap the other calls; inactive means mostly above about 0.92. Some of the results follow.

Experiment: chemical genetic growth profiling, strain panel (AID 1159580);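 further: tested at 20 µM; growth read once vehicle control cultures reached saturation at 30 °C; 1 = growth at the plate median or of vehicle wells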
Conditions: S. cerevisiae deletion strains, growth OD
[1] = locus YAL013W, strain DEP1, stronger effect = lower value
[2] = locus YGR078C, strain PAC10, stronger effect = lower value
[3] = locus YHR030C, strain SLT2, stronger effect = lower value
[4] = locus YJR075W, strain HOC1, stronger effect = lower value
[5] = locus YNL128W, strain TEP1, stronger effect = lower value
[6] = locus YNL153C, strain GIM3, stronger effect = lower value
[7] = locus YNL322C, strain KRE1, stronger effect = lower value
[8] = locus YPL241C, strain CIN2, stronger effect = lower value
[9] = locus YAL040C, strain CLN3, stronger effect = lower value
[10] = locus YCL061C, strain MRC1 (second series), stronger effect = lower value
[11] = locus YDR363W, strain ESC2, stronger effect = lower value
[12] = locus YER002W, strain NOP16, stronger effect = lower value
[13] = locus YNL175C, strain NOP13, stronger effect = lower value
[14] = locus YNL197C, strain WHI3, stronger effect = lower value
[15] = locus YNL224C, strain SQS1, stronger effect = lower value
[16] = locus YOR083W, strain WHI5 (second series), stronger effect = lower value

Measured: normalized growth

Cc1cccc(C)c1N=C1SCCS1
inactive: [1] 1 | locus YBR229C, strain ROT2, stronger effect = lower value 0.99 | locus YCL061C, strain MRC1, stronger effect = lower value 0.982 | locus YDL101C, strain DUN1, stronger effect = lower value 0.986 | locus YDL134C, strain PPH21, stronger effect = lower value 1.02 | locus YDR150W, strain NUM1, stronger effect = lower value 0.902 | locus YEL061C, strain CIN8, stronger effect = lower value 1.01 | [2] 0.99 | locus YGR229C, strain SMI1, stronger effect = lower value 0.997 | [3] 0.929 | locus YHR087W, strain rtc3, stronger effect = lower value 0.988 | locus YJR043C, strain POL32, stronger effect = lower value 0.995 | [4] 0.996 | locus YKL190W, strain CNB1, stronger effect = lower value 1 | locus YLR039C, strain RIC1, stronger effect = lower value 0.941 | locus YLR058C, strain SHM2 (second series), stronger effect = lower value 0.996 | locus YLR085C, strain ARP6, stronger effect = lower value 0.99 | locus YLR262C, strain YPT6, stronger effect = lower value 0.978 | locus YML094W, strain GIM5, stronger effect = lower value 0.978 | locus YMR219W, strain ESC1, stronger effect = lower value 0.996 | locus YMR263W, strain SAP30, stronger effect = lower value 0.934 | locus YMR307W, strain GAS1, stronger effect = lower value 0.93 | [5] 1 | [6] 0.966 | locus YNL298W, strain CLA4 (second series), stronger effect = lower value 0.99 | [7] 0.988 | locus YNR030W, strain Alg12, stronger effect = lower value 1 | locus YPL055C, strain LGE1, stronger effect = lower value 0.906 | [8] 0.865 | locus YPR135W, strain CTF4, stronger effect = lower value 0.887

CN(C)CCC(c1ccc(Cl)cc1)c1ccccn1 (stereo not drawn)
inactive: [9] 0.987 | [10] 0.999 | [11] 0.993 | [12] 0.987 | [2] 1.01 | [3] 0.962 | locus YHR079C, strain IRE1, stronger effect = lower value 0.97 | locus YJL095W, strain BCK1, stronger effect = lower value 0.999 | locus YJR066W, strain TOR1, stronger effect = lower value 0.927 | [4] 0.991 | locus YLR113W, strain HOG1, stronger effect = lower value 1.01 | [6] 0.998 | [13] 1 | locus YNL183C, strain NPR1, stronger effect = lower value 0.941 | [14] 1.03 | [15] 1.01 | [7] 0.992 | [16] 1.01 | locus YOR231W, strain MKK1, stronger effect = lower value 0.971 | [8] 0.998 | locus YPL256C, strain CLN2, stronger effect = lower value 0.94

Cc1cccc(C)c1OCC(N)C(C)C (stereo not drawn)
inactive: [1] 1.01 | [9] 0.995 | [10] 1 | [11] 0.999 | [12] 0.998 | [4] 1.01 | [5] 0.988 | [6] 1.02 | [13] 1.02 | [14] 1 | [15] 0.998 | [16] 1
